# DRD3 agonist – D3 dopamine receptor (human) agonism; P35462; D3R DiscoveRx beta-arrestin cells, luminescence, 90 min; max activation, %; hit rate 0.58% among 410,000; in the data active means max activation above about 30%; further: 0% is about no effect
# Target sequence (P35462 whole entry, looked up): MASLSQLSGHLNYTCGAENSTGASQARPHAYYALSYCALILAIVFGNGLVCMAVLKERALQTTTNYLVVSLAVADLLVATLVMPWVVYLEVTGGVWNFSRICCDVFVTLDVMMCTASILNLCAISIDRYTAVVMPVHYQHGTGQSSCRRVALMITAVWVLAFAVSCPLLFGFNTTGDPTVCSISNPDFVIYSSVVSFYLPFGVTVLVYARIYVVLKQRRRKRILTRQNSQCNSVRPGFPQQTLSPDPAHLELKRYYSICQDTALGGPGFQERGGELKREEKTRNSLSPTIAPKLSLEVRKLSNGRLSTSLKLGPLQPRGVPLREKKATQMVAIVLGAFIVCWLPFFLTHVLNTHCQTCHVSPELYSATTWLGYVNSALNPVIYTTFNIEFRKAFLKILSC
#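 Agonist-mode cell screen: cells plated at 1500/well and incubated overnight at 37 °C, then exposed to library compounds for 90 min at 37 °C. Detection reagent was added for 30–60 min at room temperature, and luminescence was read.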
# D3 antag – antagonists of human D3 dopamine receptor; P35462; D3R cells, DiscoveRx beta-arrestin luminescence, antagonist mode; active compounds read low; max response, negative = inhibition, %; hit rate 2.5% among 360,000; AID 652054; in the data active means max response below about -50%; inconclusive means no clear call, values can overlap the other calls; further: on the % scale 0 is the no-effect control and ±100 the full control effect
#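 Cells plated overnight at 1500 cells/well, then exposed to library compounds with dopamine controls for 90 minutes at 37 degrees C. DiscoveRx reagent added for 30–60 minutes at room temperature; luminescence read, quantitative HTS format.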
# MCF10A rereplic – inducers of DNA re-replication in MCF 10A breast cells | MCF 10A DNA re-replication, Hoechst nuclear intensity, 48 h | Potency, µM (doses to about 46.1 µM), inactives show at the highest dose activity, positive = re-replication, most hits filed as activators | hit rate 2.9% among 350,000; further: potency means the concentration at half of the fitted maximal effect; % of control where 0% means no effect; nearly all actives have a fitted effect of over 50% in size
# KB-V1 cytotox – KB-V1 MDR subline cytotoxicity. hit rate 3.4% among 400,000. Potency, µM (doses to about 46.1 µM), most hits filed as cytotoxic. KB-V1 MDR cells viability, CellTiter-Glo, 72 h; further: potency means the concentration at half of the fitted maximal effect; on the % scale 0 is the no-effect control and ±100 the full control effect; nearly all actives have a fitted effect of over 60% in size
#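 Luminescent ATP read-out (CellTiter-Glo, 10 min) measures survival of drug-selected KB-V1 MDR cells after 72 h, 37 degrees C compound exposure. Medium: phenol-red-free DMEM, 10% FBS. Values from fitted concentration-response curves.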
# KB-3-1 cytotox – KB-3-1 parental cell cytotoxicity | KB-3-1 viability, CellTiter-Glo ATP luminescence, 72 h | Potency, µM (top dose mostly 46.1 µM), hits mostly cytotoxic | hit rate 1.4% among 400,000; further: potency means the concentration at half of the fitted maximal effect; on the % scale 0 is the no-effect control and ±100 the full control effect; nearly all actives have a fitted effect of over 60% in size
#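 Luminescent ATP read-out (CellTiter-Glo) measures survival of drug-naive KB-3-1 cells after 72 h compound exposure at 37 °C. Titration series was screened from lowest to highest concentration, with DMSO vehicle plates as background controls.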
# SW480 rereplic – inducers of DNA re-replication in SW480 colon cancer cells. SW480 DNA re-replication, Hoechst DNA content imaging, 48 h. Potency, µM (series often up to 46.1 µM), for inactives: at the top dose re-replication activation, most hits filed as activators. hit rate 1.8% among 340,000. AID 624297; further: potency means the concentration at half of the fitted maximal effect; % of control where 0% means no effect; nearly all actives have a fitted effect of over 55% in size
#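 Image-based DNA-content assay: after two days of treatment, nuclei were labelled with the DNA dye Hoechst and imaged, and hits were compounds raising the count of nuclei showing high fluorescence intensity.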
# * hit, by the source's call; i = inactive; ? = inconclusive; . = not tested or not shown; [ ] = dose if it differs, or a comment. A selection: hits, their analogues and other compounds. The true share with any hit is near 8.9%. Unless noted, the call rests on the fitted dose curve; in most records, active means well fitted curve in the direction sought with a large enough effect; inconclusive means small, poorly fitted or top-dose-only effect, or another doubt; inactive means no such curve, though single readings can be large; an effect the other way counts as inactive or inconclusive.
SMILES,DRD3 agonist,D3 antag,MCF10A rereplic,KB-V1 cytotox,KB-3-1 cytotox,SW480 rereplic
OCC(S)CS (configuration not stated),-8.0,.,.,.,.,.
CCOC(=O)c1[nH]c2ccc(Br)cc2c1NC(=O)CCN1CCC(C(=O)OCC)CC1,-14.3,-20.9,25.9µM*,?,?,?
CCN(CC)CCn1c(NCc2cccc(OC)c2)nc2ccccc21,-6.6,-85.9*,0.5%,i,i,-2.3%
Cc1ccc(-n2nc3ccc(N)cc3n2)cc1C,-5.9,84.4,16.4µM*,i,i,16.4µM*
O=C(Oc1c(CN2CCOCC2)cc(Cl)c2cccnc12)c1cccs1,-18.9,-63.1*,?,?,?,8.2µM*
Cc1nc2c(ccc3nc(NC(=O)C(c4ccccc4)c4ccccc4)sc32)s1,-5.4,?,16.4µM*,i,i,9.1%
COc1ccccc1Nc1nn2c(=O)c3ccc(C(=O)NC4CCCCC4)cc3nc2s1,-4.6,.,.,i,i,.
CCOC(=O)c1c(C)n(C)c2ccc(OC)c(NC(=O)CN3CCC(C(=O)OCC)CC3)c12,5.4,7.9,-3.3%,?,i,-20.1%
Cc1c(-c2nc(-c3ccc4c(c3)[nH]c(=O)n4C)no2)cccc1[N+](=O)[O-],3.8,.,.,i,i,.
Cc1ccc(N(CC(O)Cn2c3ccccc3c3ccccc32)S(=O)(=O)c2ccc(F)cc2)cc1 (configuration not stated),15.2,.,.,.,.,.
C[C@H](CO)N1C[C@H](C)[C@@H](CN(C)C(=O)Nc2ccc(C(F)(F)F)cc2)Oc2c(cccc2N(C)C)C1=O,-74.6,-130.1*,-3.9%,i,i,1.3%
CCOC(=O)c1ccc(N2C(=O)[C@@H](c3ccccc3)[C@H]2c2ccccc2)cc1,-0.3,-22.9,?,i,i,-1.0%
CC(C)OC(=O)Nc1ccc2nc(-c3cscn3)[nH]c2c1,3.0,.,9.44µM*,.,.,5.31µM*
CN(C)c1ccc(C(=O)OCC(=O)Nc2cccc(S(=O)(=O)N3CCCC3)c2)cc1,-15.2,-14.2,9.6%,16.4µM*,i,3.8%
Cc1ccc2c(c1)c(C)c(C)n2CC(O)CN1CCCCC1C (configuration not stated),2.5,84.0,-1.4%,?,i,?
Cn1c(=O)c2c(nc(NCCCO)n2CCc2ccccc2)n(C)c1=O,1.6,5.3,-3.8%,i,i,-7.6%
COCCCNC(=O)c1c(N)n(/N=C/c2cccnc2)c2nc3ccccc3nc12,5.7,36.8,?,i,i,?
O=C(c1cc(-c2ccccc2)nc2ccccc12)N1CCN(c2ccccc2O)CC1,6.1,6.0,11.5%,i,i,17.0%
CCCCCCSc1ccc(-c2nc3cnccn3c2NCCCC)cc1,63.5*,158.5,?,i,i,20.6µM*
Cc1nnc(NC(=O)Nc2cccc(Cl)c2)s1,-4.8,5.7,-2.5%,?,i,-6.1%
CC(=O)c1ccc(OCC(=O)N2CCCCC2)cc1,-5.5,.,.,.,.,.
O=C(/C(=C/O)N=Nc1ccc(Cl)cc1)c1ccncc1,-14.8,-5.4,?,i,13µM*,?
CC(=O)c1cccc(NC(=O)CCCN2C(=O)COc3ccc(C)cc32)c1,0.1,.,.,.,.,.
CC1CCN(c2oc(/C=C/c3ccc(F)cc3)nc2C#N)CC1,-23.0,.,.,?,i,.
Cc1ccc(CNC(=O)c2ccc3c(c2)CCN3S(=O)(=O)c2ccc(Br)cc2)cc1,2.3,.,.,i,i,.
SMILES,DRD3 agonist,D3 antag,MCF10A rereplic,KB-V1 cytotox,KB-3-1 cytotox,SW480 rereplic
COc1ccccc1CNC(=O)C/C(C)=N/NC(=O)COc1ccc(C)cc1Br,-19.1,-15.0,-1.1%,i,23.1µM*,-370.4%
CC(C)Oc1ccc(CN2CCC2(C)C(=O)Nc2cccc3cccnc23)cc1 (configuration not stated),-21.6,-92.0*,.,?,i,.
N#Cc1cc2cc3c(cc2nc1NCCNC(=S)NCCCN1CCOCC1)OCO3,-2.1,4.7,20.6µM*,i,i,?
CN(C)CCOCCOc1ccccc1-c1ccccc1,-24.9,-68.6*,-2.3%,?,?,-3.4%
CCCCNC(=O)[C@@H]1CC=C[C@@H]2CCN(CCCC)C(=O)[C@@H]21,.,.,.,i,i,.
Cn1c(=O)n(CCOc2ccc(Cl)cc2Cl)c2ccccc21,2.1,6.8,8.3%,i,i,0.8%
O=C(O)CC(NS(=O)(=O)c1ccc(Cl)s1)c1ccccc1 (configuration not stated),4.8,.,.,i,i,.
CCn1nc(C(=O)Nc2nc3ccc(C)cc3s2)c2ccccc2c1=O,8.4,11.0,23.1µM*,i,i,20.6µM*
CCC(=O)N1c2ccc(S(=O)(=O)N3CCCCCC3)cc2CC1C (configuration not stated),3.5,.,.,i,i,.
Nc1nc(N)c2c(ccc3c2ccn3Cc2cccc([N+](=O)[O-])c2)n1,3.2,21.3,.,1.84µM*,0.581µM*,.
O=C(Nc1ccc2oc(-c3cccc4c(Br)cccc34)nc2c1)c1ccc(Br)cc1,-1.6,.,.,i,i,.
CC(=O)c1ccc(N2CCN(C(=O)CCCc3nc4ccccc4s3)CC2)cc1,13.3,2.2,18.4µM*,i,i,-4.0%
Cc1ccc(CNC(=O)C2CCN(S(=O)(=O)c3ccc4[nH]c(=O)ccc4c3)CC2)cc1,3.3,.,.,?,i,.
Cc1ccc(NC(=O)CN2CCN(C(=O)c3ccco3)CC2)cc1S(=O)(=O)N(C)C,50.5*,22.7,5.7%,?,i,-0.4%
CSc1nc2ccccc2cc1/C=C(\C#N)c1ccccc1,5.2,18.5,13µM*,?,?,?
O=C(/C=C/c1ccc([N+](=O)[O-])s1)N1CCN(c2ccccc2)CC1,-2.8,-8.4,?,i,i,26.6%

# Screening results: PubChem, National Center for Advancing Translational Sciences (NCATS)
